Source: the supplement of paper PMC8728848
About 410 targets per protein were measured; listed, in parts, are those with the strongest signals and a random draw of the rest.

Experiments:
Test in all cases: glycan array binding signal (z-score within array); higher = stronger binding
Conditions in all cases: glycan notation: IUPAC condensed, linker removed
[1] = target: Neu5Ac(a2-3)Gal(b1-4)GlcNAc(b1-6)[Gal(b1-3)]GalNAc
Method in brief: (§1)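 From the Consortium for Functional Glycomics database, 3228 arrays were curated, keeping only those whose protein sequence was available. Binding is given as a within-array Z-score averaged across arrays sharing a protein sequence and across linkers. Negative Z-scores can be read as non-binding.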

[2] = target: Neu5Ac(a2-3)Gal(b1-4)[Fuc(a1-3)]GlcNAc(b1-3)GalNAc
Method in brief: as §1

[3] = target: Neu5Ac(a2-3)Gal(b1-4)[Fuc(a1-3)]GlcNAc(b1-6)[Gal(b1-3)]GalNAc
Method in brief: as §1

[4] = target: Neu5Ac(a2-6)Gal(b1-4)GlcNAc(b1-2)Man(a1-6)[GlcNAc(b1-2)Man(a1-3)]Man(b1-4)GlcNAc(b1-4)GlcNAc
Method in brief: as §1

[5] = target: Neu5Ac(a2-6)GlcNAc(b1-4)GlcNAc(b1-4)GlcNAc
Method in brief: as §1

[6] = target: Neu5Ac(a2-8)Neu5Ac(a2-3)Gal(b1-4)Glc
Method in brief: as §1

[7] = target: Neu5Ac(a2-8)Neu5Ac(a2-3)[Gal(b1-3)GalNAc(b1-4)]Gal(b1-4)Glc
Method in brief: as §1

[8] = target: Fuc(a1-2)Gal(b1-3)[Fuc(a1-4)]GlcNAc(b1-2)Man(a1-3)[Fuc(a1-2)Gal(b1-3)[Fuc(a1-4)]GlcNAc(b1-2)Man(a1-6)]Man(b1-4)GlcNAc(b1-4)[Fuc(a1-6)]GlcNAc(b1-4)[Fuc(a1-6)]GlcNAc
Method in brief: as §1

[9] = target: Fuc(a1-2)Gal(b1-4)[Fuc(a1-3)]GlcNAc(b1-2)Man(a1-3)[Fuc(a1-2)Gal(b1-4)[Fuc(a1-3)]GlcNAc(b1-2)Man(a1-6)]Man(b1-4)GlcNAc(b1-4)[Fuc(a1-6)]GlcNAc
Method in brief: as §1

[10] = target: Fuc(a1-2)[Gal(a1-3)]Gal(b1-3)GlcNAc
Method in brief: as §1

[11] = target: Fuc(a1-2)[GalNAc(a1-3)]Gal(b1-4)GlcNAc
Method in brief: as §1

[12] = target: Fuc(a1-3)[Gal(b1-4)]GlcNAc(b1-2)Man(a1-3)[Fuc(a1-3)[Gal(b1-4)]GlcNAc(b1-2)Man(a1-6)]Man(b1-4)GlcNAc(b1-4)GlcNAc
Method in brief: as §1

Gal(a1-3)Gal(b1-3)GlcNAc = target: Gal(a1-3)Gal(b1-3)GlcNAc
Method in brief: as §1

[13] = target: Gal(a1-3)Gal(b1-4)GlcNAc(b1-2)Man
Method in brief: as §1

Gal(a1-4)Gal(b1-4)GlcNAc = target: Gal(a1-4)Gal(b1-4)GlcNAc
Method in brief: as §1

Gal(a1-4)GlcNAc = target: Gal(a1-4)GlcNAc
Method in brief: as §1

Gal(b1-2)Gal = target: Gal(b1-2)Gal
Method in brief: as §1

Gal(b1-3)Gal = target: Gal(b1-3)Gal
Method in brief: as §1

Gal(b1-3)Gal(b1-4)GlcNAc = target: Gal(b1-3)Gal(b1-4)GlcNAc
Method in brief: as §1

[14] = target: Gal(b1-3)GlcNAc(a1-6)Gal(b1-4)GlcNAc
Method in brief: as §1

[15] = target: Gal(b1-3)GlcNAc(b1-2)Man(a1-3)[Gal(b1-3)GlcNAc(b1-2)Man(a1-6)]Man(b1-4)GlcNAc(b1-4)[Fuc(a1-6)]GlcNAc
Method in brief: as §1

[16] = target: Gal(b1-3)GlcNAc(b1-6)Gal(b1-4)GlcNAc
Method in brief: as §1

[17] = target: Gal(b1-4)GlcNAc(b1-2)Man(a1-6)Man(b1-4)GlcNAc(b1-4)GlcNAc
Method in brief: as §1

[18] = target: Gal(b1-4)GlcNAc(b1-2)[Gal(b1-4)GlcNAc(b1-4)]Man(a1-3)[Gal(b1-4)GlcNAc(b1-2)Man(a1-6)]Man(b1-4)GlcNAc(b1-4)GlcNAc
Method in brief: as §1

[19] = target: Gal(b1-4)GlcNAc(b1-2)[Gal(b1-4)GlcNAc(b1-6)]Man(a1-6)[Gal(b1-4)GlcNAc(b1-2)Man(a1-3)]Man(b1-4)GlcNAc(b1-4)[Fuc(a1-6)]GlcNAc
Method in brief: as §1

[20] = target: Gal(b1-4)GlcNAc(b1-3)Gal(b1-3)GlcNAc
Method in brief: as §1

[21] = target: Gal(b1-4)GlcNAc(b1-3)Gal(b1-4)GlcNAc(b1-2)Man(a1-3)[Gal(b1-4)GlcNAc(b1-3)Gal(b1-4)GlcNAc(b1-2)Man(a1-6)]Man(b1-4)GlcNAc(b1-4)[Fuc(a1-6)]GlcNAc
Method in brief: as §1

[22] = target: Gal(b1-4)GlcNAc(b1-3)Gal(b1-4)GlcNAc(b1-3)Gal(b1-4)GlcNAc(b1-3)Gal(b1-4)GlcNAc(b1-2)Man(a1-3)[Gal(b1-4)GlcNAc(b1-3)Gal(b1-4)GlcNAc(b1-3)Gal(b1-4)GlcNAc(b1-3)Gal(b1-4)GlcNAc(b1-2)Man(a1-6)]Man(b1-4)GlcNAc(b1-4)[Fuc(a1-6)]GlcNAc
Method in brief: as §1

[23] = target: Gal(b1-4)GlcNAc(b1-3)Gal(b1-4)GlcNAc(b1-3)Gal(b1-4)GlcNAc(b1-3)Gal(b1-4)GlcNAc(b1-3)Gal(b1-4)GlcNAc(b1-2)Man(a1-3)[Gal(b1-4)GlcNAc(b1-3)Gal(b1-4)GlcNAc(b1-3)Gal(b1-4)GlcNAc(b1-3)Gal(b1-4)GlcNAc(b1-3)Gal(b1-4)GlcNAc(b1-2)Man(a1-6)]Man(b1-4)GlcNAc(b1-4)GlcNAc
Method in brief: as §1

Gal3S(b1-3)GalNAc = target: Gal3S(b1-3)GalNAc
Method in brief: as §1

Gal3S(b1-4)Glc = target: Gal3S(b1-4)Glc
Method in brief: as §1

Gal3S(b1-4)Glc6S = target: Gal3S(b1-4)Glc6S
Method in brief: as §1

Gal3S6S(b1-4)GlcNAc = target: Gal3S6S(b1-4)GlcNAc
Method in brief: as §1

Glc(a1-4)Glc = target: Glc(a1-4)Glc
Method in brief: as §1

GlcNAc(b1-3)Fuc = target: GlcNAc(b1-3)Fuc
Method in brief: as §1

[24] = target: GlcNAc(b1-4)Gal(b1-4)GlcNAc
Method in brief: as §1

Kdn(a2-3)Gal(b1-4)Glc = target: Kdn(a2-3)Gal(b1-4)Glc
Method in brief: as §1

B1: SefD (Salmonella enterica), Q9L6K6 (protein)
chain: GAYIIRGQNNSAHKLRIRIGGEDWQPDNSGIGMVSHSDFTNEFNIYYFGNGDIPVDTYLISIYATEIEL
[1]
  glycan array binding signal (z-score): 3.13
[2]
  glycan array binding signal (z-score): 11.3
[3]
  glycan array binding signal (z-score): -0.092
[4]
  glycan array binding signal (z-score): -0.228
[5]
  glycan array binding signal (z-score): -0.293
[6]
  glycan array binding signal (z-score): 0.431
[7]
  glycan array binding signal (z-score): 0.969

B2: FliD (Clostridium difficile) (protein)
chain: MSSISPVRVTGLSGNFDMEGIIEASMIRDKEKVNKAKQDQQIVKWKQEIYRDIIKESKNLYDKYLNGDSPNSITNKKAYSATRITSSDESIIVAKGSAGAEKINYQFAVSQMAEPAKVTIKLNSSDPIVQQFPPNASGASSLNIGGVNIPISEQDTTSTIVSKINSLCADNDIRASYSEMTGELIISRKQTGSSSDIDLKVIGNDSLAGQIASDNGITFTTDASGTKSAVVYGKNLEADVTDDQGRVTHISKEQNSFKIDNIDYNVNSKGSAKLVSVTDTEEATKNMKAFVDDYNALMDKVYGLVTTKKSKDYPPLTDEQKDDMTTEEIEKWEKKAKEGILRNDDELRAFVEDIQSMFFGDADTIIALRKLGISEHENYNKKGQISFNADTFSKALIDDSDKVYKALAGYSSNYDDKGMFEKLKKIVFEYSGSSASKLTKKAGMENSSSASQNVYSKQIAEQERNISRLVEKMNDKEKRLYAKYSALESLLNKYSSQMNYFSQAQGN
[8]
  glycan array binding signal (z-score): -0.156
[9]
  glycan array binding signal (z-score): -0.162
[10]
  glycan array binding signal (z-score): 1.88
[11]
  glycan array binding signal (z-score): -0.235
[12]
  glycan array binding signal (z-score): -0.161
Gal(a1-3)Gal(b1-3)GlcNAc
  glycan array binding signal (z-score): 12.1
[13]
  glycan array binding signal (z-score): -0.211
Gal(a1-4)Gal(b1-4)GlcNAc
  glycan array binding signal (z-score): -0.161
Gal(a1-4)GlcNAc
  glycan array binding signal (z-score): 1.22
Gal(b1-2)Gal
  glycan array binding signal (z-score): 1.49
Gal(b1-3)Gal
  glycan array binding signal (z-score): -0.262
Gal(b1-3)Gal(b1-4)GlcNAc
  glycan array binding signal (z-score): -0.236
[14]
  glycan array binding signal (z-score): -0.181
[15]
  glycan array binding signal (z-score): -0.117
[16]
  glycan array binding signal (z-score): 0.007
[17]
  glycan array binding signal (z-score): -0.233
[18]
  glycan array binding signal (z-score): -0.254
[19]
  glycan array binding signal (z-score): -0.222
[20]
  glycan array binding signal (z-score): -0.084
[21]
  glycan array binding signal (z-score): 1.44
[22]
  glycan array binding signal (z-score): 1.2
[23]
  glycan array binding signal (z-score): -0.072
Gal3S(b1-3)GalNAc
  glycan array binding signal (z-score): 0.678
Gal3S(b1-4)Glc
  glycan array binding signal (z-score): 3.41
Gal3S(b1-4)Glc6S
  glycan array binding signal (z-score): 1.24
Gal3S6S(b1-4)GlcNAc
  glycan array binding signal (z-score): -0.201
Glc(a1-4)Glc
  glycan array binding signal (z-score): -0.054
GlcNAc(b1-3)Fuc
  glycan array binding signal (z-score): -0.089
[24]
  glycan array binding signal (z-score): -0.232
Kdn(a2-3)Gal(b1-4)Glc
  glycan array binding signal (z-score): -0.172
